The source of these data is the supplement of paper PMC6555819.

The test system of this test is VDR:RXRa (NR concentration 270 nM, RXRa partner concentration 90 nM). In words: PBM binding z-score (relative to random genomic background probes); higher = stronger binding; sequences stand for … in GC…GCGATTGACAGCGTAGAATGAAGG
Here is the method:
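Protein-binding microarray (Agilent 4x180K custom design, double-stranded 60-nt probes: 5' GC cap, 34-nt variable region, 24-nt constant primer region; full probe sequence given). Purified or IVT nuclear receptor:RXRα heterodimers (3:1 NR:RXRα, mostly 270:90 nM) or homodimers were incubated for 1 h in PBS with 2% milk and no ligand, then detected with Alexa488 antibodies. Fluorescence from o1-orientation probes (~5 replicates averaged) was converted to z-scores against 500 random hg19 background probes. Variable regions are seed direct-repeat (DR0–DR5) sites, all their single-nucleotide variants and half-site ablations.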
Consider TCATATTGGTAAACAGGTGAAAGTCCGTAAGTTA, for which the PBM binding z-score was determined as 1.08. The value for AGAATGAGGTTACCAAAGATTAGGGAAACGCTTG was 1.05; that for TAGCCTAGGTCATGGTCCAGTATACCACGCGAAC was 2.14; that for CCTATTGGGCCAAAAAGGTCATTGATGCCGATAA was 5.02. The value for TCTGTTAGTTGAAGGGCAACCGACGAGTCCGTTT was 0.902. With TCCAGTAGGTTAGTCGGGGCATTCAGCCAACATA, the PBM binding z-score was 2.47. The figure for ATCTCTATGTAACCAAGTTCAGTGAATGCCGAAC is 2.22; for TCATACAGGTGAAGGTAACTCAGGTACGCAGTCG it is 1.36; for AGTCAAAGTTCAGGACGAGGTAACCTAAAGCACG it is 2.94. The figure for ACTACTAGTTGAGACGAGGGCAACCGATAGGTTG is 0.46. Sequence ATATGTAGGTTAGCTGGGTTCATTCAGACTAGGC registered a PBM binding z-score of 6.4. For CCTGCTAGATCAATGGTCAGCTAAAGCAGCTCGC, the PBM binding z-score is -0.615. The figure for TCATATAGGTAAACAGGTGAATGTCCGTAAGTTA is 0.948. With CCTAGTTGGTCAAAGTCACACACGCTATAGGTAC, the PBM binding z-score turned out to be 0.996. The value for GCTGTTAGGTCAACTGATGGTCAGCTAAAGCTCG was 2.01.

On to ATATGTAGATTAAGGGTCATTCAGGTTGGTTCGC, for which the PBM binding z-score turned out to be 5.22. The value for GTCCCAAGGTGAATAGGTCGTTGATGAGTAGGCG was 0.855; that for TCATATAGGTAAAAGGTGGAAGTCGGTGTGGTAA was 1.11.

CCGACTGGGGCAGAAAGGTTACCACACCATCCGG: the PBM binding z-score amounted to 1.15. The figure for CCTAGTTGGTCAGGAGGACACACACCGGATATGA is 0.204. The figure for TGTCAAAGTTCAAAGGTAACGTGAGTATCCACAC is 5.2; for TGAATGAGGTTATAAGATGAGGGAACGTTGCAAA it is 0.832. The figure for CCTAGTTGGTCACGGTCACACACGCTATAGGTAC is 1.12; for TCTTGTAGATCAAGCAGGTTAAGCAAGCCTGAGT it is 0.328; for GCATATAGGTAATACTAGGTGAAAGTCCGATTGT it is 0.212.

In the case of CGTCCAAGGTCAGGGAGGTCAGTGAATGCCGAGT, the PBM binding z-score turned out to be 7.3. In turn, ATCGAAAGGTCGCGAGGTGAGTATACAGAAAGGC returned a PBM binding z-score of 3.53. The figure for CCTTACGGGTGACTGACAGGTTATAGCATTTGGA is 0.132.

Turning to ACTAGTTGGTCAGCCGAGGTCACACACAATTCGG, the PBM binding z-score was 4.66. The value for ACTATTAGTCGAGACGAGGGCAACCGATAGGTTG was 0.293; that for ATCGAAAGGTCGTGGGGTGAGTATACAGAAAGGC was 4.83; that for CAAACTAGCTCACGAAAGGTCAAAGTCGAATGAC was 4.32. Turning to CCAGACAGGTGAAAGGTAACCCAGTCTGGTACGC, the PBM binding z-score came out at 0.645. Consider CGTCCAACGTCATAGGAGGTCAGTGAAGACAGAT, for which the PBM binding z-score turned out to be 2.06.

On to TGAATGAAGTTATAAGATCAGGGAACGTTGCAAA, for which the PBM binding z-score is -0.457. The figure for GCAGACAGGTGAAACGCAGGTAACTCATGGTGGC is -0.567; for CCTGCTAGGTCATGGTCAGCTATTCTACAGTATG it is 1.52; for CGTAAAAGTTCAACTAAGGTAACGTAAAGCACGC it is 4.33. In the case of GCGACTGGGGCAAAGCAGGTTACCGTAAGGTTGG, the PBM binding z-score was -0.0193.

In turn, GGAACGAGGGCAAAGTTGATATCATCTGTCGACG displayed a PBM binding z-score of 1.34.
